Source: PubChem BioAssay (NCI)
About 83,000 compounds went through this panel and 20% of them were active in at least one assay; those are over-represented in the sample as a whole.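 Results are percent growth after 48 hours of single-concentration exposure. 100 means growth as in untreated cells, lower positive values show inhibition; negative values down to -100 show cell death.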 Active and inactive are the calls of the source. The calls were made as follows: active = growth percent below 10; inactive = the rest.

How the values were obtained:
Assay in all cases: NCI-60 one-dose screen, 48 h (100 = growth as untreated, 0 = no growth, -100 = all killed)
Conditions in all cases: 10 µM unless noted
HCT-15 colon = test system: HCT-15 colon
HT29 colon = test system: HT29 colon
SNB-75 CNS = test system: SNB-75 CNS
SNB-19 CNS = test system: SNB-19 CNS
U251 CNS = test system: U251 CNS
PC-3 prostate = test system: PC-3 prostate
SK-MEL-5 melanoma = test system: SK-MEL-5 melanoma
UACC-62 melanoma = test system: UACC-62 melanoma
SK-MEL-28 melanoma = test system: SK-MEL-28 melanoma
LOX IMVI melanoma = test system: LOX IMVI melanoma

Measured: growth

O=C(O)COc1ccc([N+](=O)[O-])cc1Cl
inactive: HCT-15 colon 94.1% | HT29 colon 113% | SNB-75 CNS 94.3% | SNB-19 CNS 107% | U251 CNS 96.5% | PC-3 prostate 97.6% | SK-MEL-5 melanoma 106% | UACC-62 melanoma 111% | SK-MEL-28 melanoma 104%

CCCNC(=O)Oc1ccc(/C(=C(/CC)Cc2ccccc2)c2ccc(OCCN(CC)CC)cc2)cc1
inactive: SNB-75 CNS 63.6% | SNB-19 CNS 87.7% | U251 CNS 45.1% | PC-3 prostate 60.8% | SK-MEL-5 melanoma 39.8% | UACC-62 melanoma 91.7% | SK-MEL-28 melanoma 92.9%
active: HCT-15 colon 7.99% | HT29 colon -14.8%

CC#Cc1nc(Nc2cc(C)[nH]n2)c2ccccc2n1
inactive: SNB-19 CNS 43% [100 µM] | SK-MEL-28 melanoma 40.5% [100 µM]
active: HCT-15 colon -0.521% [100 µM] | HT29 colon 2.45% [100 µM] | SNB-75 CNS -14.3% [100 µM] | U251 CNS -25.5% [100 µM] | PC-3 prostate -28.8% [100 µM] | SK-MEL-5 melanoma -71.9% [100 µM] | UACC-62 melanoma -84.1% [100 µM]

COc1ccc(-c2nc(SCC(C)C)nc(Nc3ccc(C(=O)O)cc3)c2C#N)cc1
inactive: HCT-15 colon 33% | HT29 colon 94.7% | SNB-75 CNS 88.6% | SNB-19 CNS 98.1% | U251 CNS 94.8% | PC-3 prostate 82.3% | SK-MEL-5 melanoma 63.3% | UACC-62 melanoma 99.3% | SK-MEL-28 melanoma 25.5%

O=C1N/C(=N\c2nnc(-c3ccc(O)cc3)s2)S/C1=C\c1ccccc1O
inactive: HCT-15 colon 93.3% | HT29 colon 115% | SNB-75 CNS 78.5% | SNB-19 CNS 93.8% | U251 CNS 101% | PC-3 prostate 87% | SK-MEL-5 melanoma 99.7% | LOX IMVI melanoma 93% | SK-MEL-28 melanoma 106%

CCCCCCC(=O)C(C)C
inactive: HCT-15 colon 102% | HT29 colon 109% | SNB-75 CNS 95.1% | SNB-19 CNS 107% | U251 CNS 98.6% | PC-3 prostate 100% | SK-MEL-5 melanoma 101% | UACC-62 melanoma 107% | SK-MEL-28 melanoma 113%

O=C(O)c1occ(Cl)c1Cl
inactive: HCT-15 colon 105% | HT29 colon 122% | SNB-75 CNS 99.2% | SNB-19 CNS 109% | U251 CNS 104% | PC-3 prostate 109% | SK-MEL-5 melanoma 113% | LOX IMVI melanoma 99.7% | SK-MEL-28 melanoma 116%

OCC(O)C(O)CC1SCCS1 (configuration not stated)
inactive: HCT-15 colon 104% | HT29 colon 101% | SNB-75 CNS 94.7% | SNB-19 CNS 94.8% | U251 CNS 99.9% | PC-3 prostate 102% | UACC-62 melanoma 97.7% | LOX IMVI melanoma 91.8% | SK-MEL-28 melanoma 110%
